Results from the supplement of paper PMC12067926.
Values without a mark were called inactive.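 Rule for the calls: active = growth AUC significantly below the DMSO wells by Dunnett test; inactive = the rest.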

What follows are molecules tested on Carnobacterium 1 (Carnobacterium gallinarum) (assay: relative growth (AUC of 72 h growth curve relative to DMSO control, dAUC) (ratio); higher = more growth (less inhibition), active = hit call of the paper). Settings: 20 µM.
Experimental: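 Environmental bacterial isolates (Iceland stream sediment and Silwood Park soil) and whole stream-sediment communities were grown in LB from a 1:100 dilution with each pesticide at 20 µM (1% DMSO). A600 was read hourly for 72 h and the area under a spline-fitted growth curve (AUC) was computed. dAUC is the mean AUC of 3 biological replicates divided by the mean AUC of the DMSO controls. Significance was tested by Dunnett's test against the DMSO control.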

Row | Structure (SMILES) | relative growth
1 | CC(C)CC(C)c1sccc1NC(=O)c1cn(C)nc1C(F)(F)F (configuration not stated) | 0.721
2 | O=C(O)c1nc(Cl)ccc1Cl | 0.925
3 | Cc1nnc(-c2ccccc2)c(=O)n1N | 0.953
4 | C[N+]1(C)CCCCC1 | 1.2
5 | N#Cc1c(Cl)c(Cl)c(Cl)c(C#N)c1Cl | 1.11
6 | CS(=O)(=O)NC(=O)c1cc(Oc2ccc(C(F)(F)F)cc2Cl)ccc1[N+](=O)[O-] | 0.908
7 | OC(Cn1cncn1)(c1ccc(F)cc1)c1ccccc1F (configuration not stated) | 1.15
8 | CC1(C)C(C=C(Cl)Cl)C1C(=O)OCc1cccc(Oc2ccccc2)c1 (configuration not stated) | 0.871
9 | O=C(NC(=O)c1c(F)cccc1F)Nc1ccc(OC(F)(F)C(F)OC(F)(F)F)c(Cl)c1 (configuration not stated) | 0.745
10 | CC(C)N(C(=O)COc1nnc(C(F)(F)F)s1)c1ccc(F)cc1 | 1.04
11 | CCC(C)(C)C(=O)OC1=C(c2ccc(Cl)cc2Cl)C(=O)OC12CCCCC2 | 1.13
12 | CNC(=O)ON=C(C)SC | 1.18
13 | CC(C)N1C(=O)c2ccccc2NS1(=O)=O | 0.693
14 | C#CCOc1ccc(CCNC(=O)C(OCC#C)c2ccc(Cl)cc2)cc1OC (configuration not stated) | 1.18
15 | CC(C)N1C(=O)N(c2ccccc2)CS/C1=N\C(C)(C)C | 0.913
16 | CCSC(C)CC1CC(=O)C(/C(CC)=N/OC/C=C/Cl)=C(O)C1 (mixture of isomers) | 1.27
17 | COCC(C)N(C(=O)CCl)c1c(C)csc1C (configuration not stated) | 0.859
18 | COCc1cnc(C2=NC(C)(C(C)C)C(=O)N2)c(C(=O)O)c1 (configuration not stated) | 0.837
19 | CCOc1ccc(C(C)(C)COCc2cccc(Oc3ccccc3)c2)cc1 | 0.99
20 | Nc1c([N+](=O)[O-])ccc(Oc2ccccc2)c1Cl | 0.792
21 | COc1cc(OC)nc(NC(=O)NS(=O)(=O)c2ncccc2C(=O)N(C)C)n1 | 1.09
22 | CO/C=C(/C(=O)OC)c1ccccc1Oc1cc(Oc2ccccc2C#N)ncn1 | 1.27
23 | CN/C(=N/CC1CCOC1)N[N+](=O)[O-] (configuration not stated) | 1.46
24 | Cc1cc(C(F)(C(F)(F)F)C(F)(F)F)ccc1NC(=O)c1cccc(I)c1C(=O)NC(C)(C)CS(C)(=O)=O | 0.956
25 | COP(=S)(OC)Oc1nc(Cl)c(Cl)cc1Cl | 0.447
26 | CCC(C)c1ccccc1OC(=O)NC (configuration not stated) | 1.11
27 | CC1(C)C(C(=O)OC(C#N)c2cccc(Oc3ccccc3)c2)C1(C)C (configuration not stated) | 1.18
